For test [1], the system named is S. cerevisiae SK1 pCDA2-eGFP (USY613), sporulating. Briefly: CDA2-GFP sporulation assay sensitivity score (z-score vs DMSO controls); higher = stronger inhibition of sporulation, active = hit call of the paper.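 Note: active if sensitivity score above 5.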
Test [2] deals with S. cerevisiae AD1-9 (efflux-pump deficient), vegetative growth in YPD. Briefly: growth sensitivity score (doubling time z-score vs DMSO controls); higher = slower growth, strongly negative scores also mark growth inhibition (complete suppression), active = hit call of the paper. Summed up:
(§1)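 Optical density of Saccharomyces cerevisiae cultures in microtiter plates was followed every 15 min for 24 hours after seeding at an OD600 of 0.065. Eight solvent-only wells were run per experiment. Growth sensitivity scores were found by subtracting the solvent-only mean from the compound mean and dividing by the solvent-only standard deviation.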

Test [3] deals with S. cerevisiae BY4741 (wild-type), vegetative growth in YPD. The test is described as above. Summed up: as §1
The subject of test [4] is S. cerevisiae NKY1551 his4x/his4B, sporulating. Briefly: HIS4 meiotic recombination assay sensitivity score (z-score vs DMSO controls); higher = stronger inhibition of sporulation/recombination, active = hit call of the paper.

Where a name gives a salt, the structure may show the parent alone.
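Throughout, for HIS4 meiotic recombination assay sensitivity score (z-score vs DMSO controls): active if sensitivity score above 5.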

For the compound `C[C@]12C=CC(=O)C=C1CC[C@@H]1[C@@H]2[C@@H](O)C[C@@]2(C)[C@H]1CC[C@]2(O)C(=O)COC(=O)CCC(=O)O` (stock concentration (mM, diluted 1:100): 10), in test [1], the “CDA2-GFP sporulation assay sensitivity score” value is -0.32 (inactive). Besides, the growth sensitivity score in test [2] was -0.63 (inactive); in test [3] it was -0.61 (inactive).
Take `Clc1ccccc1C(c1ccccc1)(c1ccccc1)n1ccnc1` [Clotrimazole] (stock concentration (mM, diluted 1:100): 10): the “CDA2-GFP sporulation assay sensitivity score” value in test [1] is 3.7 (inactive). The growth sensitivity score in test [2] is 2.49 (active); in test [3] it was 62.8 (active).
Regarding `CNCC[C@@H](Oc1ccccc1C)c1ccccc1` [Atomexetine hydrochloride] (stock concentration (mM, diluted 1:100): 8.7), in test [1], the “CDA2-GFP sporulation assay sensitivity score” value was 0.57 (inactive). Also, the growth sensitivity score in test [2] is 5.57 (active); in test [3], 0.06 (inactive).
Consider `CC(C(=O)O)c1ccc(CC2CCCC2=O)cc1` (stereo unspecified) [Loxoprofen sodium] (stock concentration (mM, diluted 1:100): 9.1), for which the “CDA2-GFP sporulation assay sensitivity score” value in test [1] was -0.04 (inactive). Besides, the growth sensitivity score in test [2] is -0.52 (inactive); in test [3], -0.61 (inactive).
`Cc1ccsc1C(=CCCN1CCC[C@@H](C(=O)O)C1)c1sccc1C` [Tiagabine hydrochloride] (stock concentration (mM, diluted 1:100): 9.1): in test [1], the “CDA2-GFP sporulation assay sensitivity score” value is 2.44 (inactive). The growth sensitivity score is 0.07 (inactive) in test [2] and 0.29 (inactive) in test [3].
`Cc1cccc(CCN2CCC(C(=O)c3ccc(NS(C)(=O)=O)cc3)CC2)n1` (stock concentration (mM, diluted 1:100): 9.9): in test [1], the “CDA2-GFP sporulation assay sensitivity score” value is -0.99 (inactive). The “HIS4 meiotic recombination assay sensitivity score” value in test [4] was -3.32 (inactive). In test [3], the growth sensitivity score was -0.44 (inactive).
In the case of `COc1ccccc1N1CCN(CC(O)COc2cccc3ccccc23)CC1` (stereo unspecified) [Naftopidil] (stock concentration (mM, diluted 1:100): 10), in test [1], the “CDA2-GFP sporulation assay sensitivity score” value was 9.59 (active). Further, the “HIS4 meiotic recombination assay sensitivity score” value in test [4] was 5.23 (active). In addition, in test [3], the growth sensitivity score was 7.62 (active).
In the case of `C[C@]12CC[C@@H]3c4ccc(OS(=O)(=O)O)cc4CC[C@H]3[C@@H]1CCC2=O` (stock concentration (mM, diluted 1:100): 10), the “CDA2-GFP sporulation assay sensitivity score” value in test [1] was 4.09 (inactive). The growth sensitivity score was 0.01 (inactive) in test [2] and -0.87 (inactive) in test [3].
For `O=C1Nc2ccc(Cl)cc2[C@@](C#CC2CC2)(C(F)(F)F)O1` [Efavirenz] (stock concentration (mM, diluted 1:100): 10.1), the “CDA2-GFP sporulation assay sensitivity score” value in test [1] was -2.28 (inactive). Further, the “HIS4 meiotic recombination assay sensitivity score” value in test [4] is -0.43 (inactive). Besides, the growth sensitivity score in test [3] was 40.5 (active).
For the compound `COCc1c(C(C)C)nc(C(C)C)c(/C=C/[C@@H](O)C[C@@H](O)CC(=O)O)c1-c1ccc(F)cc1` [Cerivastatin] (stock concentration (mM, diluted 1:100): 10), the “CDA2-GFP sporulation assay sensitivity score” value in test [1] is 0.79 (inactive). Also, the “HIS4 meiotic recombination assay sensitivity score” value in test [4] was 0.17 (inactive). Also, the growth sensitivity score in test [3] is 28.6 (active).
`CCc1oc2ccccc2c1C(=O)c1cc(Br)c(O)c(Br)c1` [Benzbromarone] (stock concentration (mM, diluted 1:100): 10): the “CDA2-GFP sporulation assay sensitivity score” value in test [1] is 13.7 (active). Also, the “HIS4 meiotic recombination assay sensitivity score” value in test [4] was -1.58 (inactive). Also, in test [3], the growth sensitivity score was 72.3 (active).
In the case of `N[C@@H](C(=O)N[C@@H]1C(=O)N2C(C(=O)O)=C(CSc3cn[nH]n3)CS[C@H]12)c1ccc(O)cc1` [Seapuron] (stock concentration (mM, diluted 1:100): 8.6), in test [4], the “HIS4 meiotic recombination assay sensitivity score” value is 0.57 (inactive). The growth sensitivity score is -1.14 (inactive) in test [2] and -0.6 (inactive) in test [3].
`COc1ccnc(C[S+]([O-])c2nc3cc(OC(F)F)ccc3[nH]2)c1OC` (stereo unspecified) [Pantoprazole sodium] (stock concentration (mM, diluted 1:100): 10): in test [1], the “CDA2-GFP sporulation assay sensitivity score” value was 0.75 (inactive). For the same compound, the growth sensitivity score was -2.1 in test [2] and -0.44 (inactive) in test [3].
The like results for `Nc1ccc2cn[nH]c2c1` [6-Aminoindazole] (stock concentration (mM, diluted 1:100): 10) were, in that order, 2.67 (inactive), -1.63 (inactive) and -0.64 (inactive).
For `Cc1c(O)c(=O)ccn1C` [Deferiprone] (stock concentration (mM, diluted 1:100): 10), the “CDA2-GFP sporulation assay sensitivity score” value in test [1] is 2.38 (inactive). Also, the growth sensitivity score in test [2] is -1.63 (inactive); in test [3], 0.2 (inactive).
On to `CCCN1CCCC[C@H]1C(=O)Nc1c(C)cccc1C` [Ropivacaine hydrochloride] (stock concentration (mM, diluted 1:100): 7.7), for which the “CDA2-GFP sporulation assay sensitivity score” value in test [1] was 3.5 (inactive). Further, the growth sensitivity score in test [2] is -2 (inactive); in test [3] it was -0.74 (inactive).
In the case of `COc1cc(C(=O)NS(=O)(=O)c2ccccc2C)ccc1Cc1cn(C)c2ccc(NC(=O)OC3CCCC3)cc12` [Zafirlukast] (stock concentration (mM, diluted 1:100): 10), the “CDA2-GFP sporulation assay sensitivity score” value in test [1] is 0.72 (inactive). Besides, the growth sensitivity score in test [2] was 40.9 (active); in test [3], -1.75 (inactive).

Values taken from the supplement of paper PMC3414501.
